Results taken from PubChem BioAssay (EPA / NIEHS).
Calls of active or inactive are those of the source. Rule for the calls: active = hit-call score of the fitted dose curve at least 0.9, where 1 is the maximum; inactive = score below 0.9.

Key:
[1] = biological target: Bile acid receptor (Homo sapiens) (UniProt Q96RI1); test: ATG_IR1_CIS: Attagene CIS-FACTORIAL HepG2 Assay for human Nuclear Receptor Subfamily 1 Group H Member 4 (NR1H4), IR1 submotif (AID 2282946); details: IR1 reporter transcription, actives raise or lower the signal
Method in brief: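 Readout: reporter transcript levels by RT-PCR with fluorescent capillary electrophoresis, from HepG2 cells transiently transfected with multiplexed cis-regulated reporters and dosed 24 h. Gain- or loss-of-signal fitted versus DMSO negative control.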

[2] = ATG_ISRE_CIS: Attagene CIS-FACTORIAL HepG2 Assay for human Interferon Regulatory Factor 1 (IRF1) binding to an Interferon-Stimulated Response Element (ISRE) (AID 2282948); details: HepG2 ISRE cis-reporter (Attagene), mRNA transcription readout; actives raise or lower the signal
Method in brief: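 Multiplexed mRNA reporter readout in human liver HepG2 cells: cis-element-driven reporters transfected, compound added for 24 h, transcripts amplified, fluorescently labelled and sized by capillary electrophoresis; curve fitting bidirectional against DMSO.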

[3] = ATG_M_32_CIS: Attagene CIS-FACTORIAL HepG2 Assay for M32 Transcription Factor (Internal Marker) (AID 2282949); details: HepG2 Attagene cis-factorial M32 reporter, mRNA; actives raise or lower the signal;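 note: background control marker of the multiplexed CIS panel rather than a real target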
Method in brief: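 HepG2 transfectants (cis-regulated reporter transcription units) dosed 24 h. Reporter mRNA by RT-PCR plus CE, analysed as gain or loss relative to DMSO.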

[4] = ATG_M_06_CIS: Attagene CIS-FACTORIAL HepG2 Assay for M06 Transcription Factor (Internal Marker) (AID 2282950); details: HepG2 Attagene CIS-FACTORIAL M06 internal marker reporter; actives raise or lower the signal
Method in brief: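 One of many multiplexed endpoints: HepG2 reporter mRNA after 24 h dosing, detected by RT-PCR and capillary electrophoresis fluorescence; gain or loss of signal analysed against DMSO.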

[5] = biological target: Hypoxia-inducible factor 1-alpha (Homo sapiens) (UniProt Q16665); test: ATG_HIF1a_CIS: Attagene CIS-FACTORIAL HepG2 Assay for human Hypoxia Inducible Factor 1 (HIF1A) (AID 2282951); details: HepG2 Attagene cis-factorial HIF1a reporter transcription; actives raise or lower the signal
Method in brief: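 Fluorescence intensity of capillary-separated, 6-FAM-labelled reporter amplicons gives mRNA induction in HepG2 cells carrying transfected cis-promoter reporter units; cells exposed 24 h, responses fitted up or down from DMSO.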

[6] = biological target: Hepatocyte nuclear factor 6 (Homo sapiens) (UniProt Q9UBC0); test: ATG_HNF6_CIS: Attagene CIS-FACTORIAL HepG2 Assay for human Hepatocyte Nuclear Factor 6 (HNF6) (AID 2282952); details: HepG2 Attagene cis-factorial HNF6 reporter transcription; actives raise or lower the signal
Method in brief: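 Endogenous transcription factor activity in human HepG2 liver cells was captured through cis-regulated reporter constructs. After 24 h treatment, reporter mRNA was measured by RT-PCR with capillary electrophoresis, and activity was fitted in both directions relative to DMSO.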

[7] = biological target: Heat shock factor protein 1 (Homo sapiens) (UniProt Q00613); test: ATG_HSE_CIS: Attagene CIS-FACTORIAL HepG2 Assay for human Heat Shock Transcription Factor 1 (HSE) (AID 2282953); details: HepG2 HSE cis-reporter, Attagene RNA transcription; actives raise or lower the signal
Method in brief: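 Using HepG2 with transfected cis-driven reporter constructs, compound effects on endogenous factor activity are scored as reporter mRNA change at 24 h. Detection: RT-PCR, HpaI digestion, capillary electrophoresis; bidirectional fitting to DMSO.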

[8] = ATG_MRE_CIS: Attagene CIS-FACTORIAL HepG2 Assay for human Metal Responsive Element (MRE) (AID 2282954); details: HepG2 MRE cis-reporter transcription, Attagene multiplex; actives raise or lower the signal
Method in brief: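 Cells were transfected with cis-promoter reporter transcription units, then dosed for 24 h. RNA was reverse-transcribed, amplified, fluorescently labelled and resolved by capillary electrophoresis, and activity was fitted in both directions relative to DMSO.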

[9] = biological target: Paired box protein Pax-6 (Homo sapiens) (UniProt P26367); test: ATG_Pax6_CIS: Attagene CIS-FACTORIAL HepG2 Assay for human Paired Box 6 (PAX6) (AID 2282956); details: HepG2 CIS-FACTORIAL PAX6 reporter transcription, RNA readout; actives raise or lower the signal
Method in brief: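 Fluorescent RT-PCR products separated by capillary electrophoresis report PAX6-linked promoter mRNA in HepG2 cells 24 h post-dose. Curves fitted bidirectionally, DMSO as negative control.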

[10] = ATG_PXRE_CIS: Attagene CIS-FACTORIAL HepG2 Assay for human Pregnane X Receptor Element (PXRE) (AID 2282957); details: HepG2 Attagene CIS-FACTORIAL PXRE reporter, mRNA; actives raise or lower the signal
Method in brief: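 Endogenous transcription factor activity in HepG2 was gauged through induction of reporter mRNA driven by a cis-regulating promoter element, sampled 24 h post-treatment. Activity was fitted in both directions against DMSO negative control.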

[11] = ATG_PPRE_CIS: Attagene CIS-FACTORIAL HepG2 Assay for human Peroxisome Proliferator-activated Response Element (PPRE) (AID 2282958); details: HepG2 PPRE cis-element reporter, Attagene transcription factor profiling; actives raise or lower the signal
Method in brief: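 In this cell-based multiplex, a PPRE cis element drives a reporter sequence in transiently transfected HepG2 cells. Following 24 h treatment, labeled cDNA amplicons are sized and quantified by capillary electrophoresis, with DMSO defining baseline.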

[12] = ATG_RORE_CIS: Attagene CIS-FACTORIAL HepG2 Assay for human RAR-related Orphan Receptor Element (RORE) (AID 2282959); details: HepG2 Attagene cis-factorial RORE reporter, mRNA; actives raise or lower the signal
Method in brief: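 Endogenous factor activity at a cis response element is read as reporter transcript levels in HepG2 cells, 24 h post-dose. Transcripts are quantified by RT-PCR with capillary electrophoresis, and data fitted in both directions against DMSO.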

[13] = ATG_Sox_CIS: Attagene CIS-FACTORIAL HepG2 Assay for human SRY-box transcription factor (SOX) (AID 2282960); details: HepG2 Attagene cis-factorial SOX reporter, mRNA; actives raise or lower the signal
Method in brief: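 Measures mRNA induction of a SOX1-associated reporter in HepG2 after 24 h dosing. Fluorescently labelled RT-PCR fragments are separated by capillary electrophoresis, and gain or loss relative to DMSO control is fitted.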

[14] = biological target: Transcription factor Sp1 (Homo sapiens) (UniProt P08047); test: ATG_Sp1_CIS: Attagene CIS-FACTORIAL HepG2 Assay for human Specificity Protein 1 (Sp1) (AID 2282961); details: HepG2 Sp1 cis-reporter transcription, actives raise or lower the signal
Method in brief: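 Cells: HepG2, transiently transfected with cis-regulated multiplexed reporters. Exposure: 24 h. Detection: reporter transcripts amplified, fluorescently labeled, restriction-digested and sized by capillary electrophoresis. Analysis: bidirectional fit relative to DMSO.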

[15] = ATG_SREBP_CIS: Attagene CIS-FACTORIAL HepG2 Assay for human Sterol Regulatory Element Binding (SREBP) (AID 2282962); details: HepG2 Attagene cis-factorial SREBP reporter, mRNA; actives raise or lower the signal
Method in brief: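 Endogenous factor activity is measured in HepG2 through multiplexed reporter units under cis-element control. Following a 24 h incubation, reporter transcripts are reverse-transcribed, PCR-amplified and sized by capillary electrophoresis; activity is fitted in both directions relative to DMSO.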

[16] = biological target: Signal transducer and activator of transcription 3 (Homo sapiens) (UniProt P40763); test: ATG_STAT3_CIS: Attagene CIS-FACTORIAL HepG2 Assay for human Signal Transducer and Activator of Transcription 3 (STAT3) (AID 2282963); details: HepG2, Attagene cis-factorial STAT3 reporter transcription; actives raise or lower the signal
Method in brief: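 HepG2, MRTU-transfected, 24 h dosing. RNA → RT → PCR → FAM label → HpaI → CE. Bidirectional fit vs DMSO.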

[17] = ATG_TA_CIS: Attagene CIS-FACTORIAL HepG2 Assay for human TA Basal Promoter (AID 2282964); details: HepG2 Attagene CIS-factorial TA basal promoter reporter; actives raise or lower the signal
Method in brief: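 Transient MRTU transfection of HepG2 preceded 24 h compound exposure. Reporter mRNA levels were then read by RT-PCR with capillary electrophoresis, and this background-control endpoint was fitted bidirectionally to DMSO.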

[18] = ATG_TCF_b_cat_CIS: Attagene CIS-FACTORIAL HepG2 Assay for human T-Cell-Factor with beta-catenin (TCF/b-cat) (AID 2282965); details: HepG2 TCF/beta-catenin cis-reporter transcription, actives raise or lower the signal
Method in brief: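 In this cis-format system, transfected HepG2 cells report endogenous transcription factor activity. Readout after 24 h exposure is reporter transcript abundance from RT-PCR and capillary electrophoresis, analysed for gain or loss of signal versus DMSO.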

[19] = ATG_GRE_CIS: Attagene CIS-FACTORIAL HepG2 Assay for human Glucocorticoid Response Elements (GRE) (AID 2282947); details: HepG2 GRE cis-reporter, Attagene multiplex mRNA; actives raise or lower the signal
Method in brief: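 Cells (HepG2) bearing transfected cis-promoter reporter transcription units were treated with chemical for 24 hours. Reporter mRNA was measured via RT-PCR with capillary electrophoresis, and activity was fitted in both directions relative to DMSO.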

[20] = ATG_PBREM_CIS: Attagene CIS-FACTORIAL HepG2 Assay for human Phenobarbital-responsive Enhancer Module (PBREM) (AID 2282955); details: HepG2 PBREM cis-reporter, Attagene multiplexed transcription; actives raise or lower the signal
Method in brief: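 Cells were transfected with cis-element reporter units and treated for 24 h, after which RNA was extracted and reporter transcripts measured by RT-PCR and capillary electrophoresis.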

Measured: AC50

Transcription factor Sp1 (Homo sapiens), sequence (P08047 whole entry, looked up): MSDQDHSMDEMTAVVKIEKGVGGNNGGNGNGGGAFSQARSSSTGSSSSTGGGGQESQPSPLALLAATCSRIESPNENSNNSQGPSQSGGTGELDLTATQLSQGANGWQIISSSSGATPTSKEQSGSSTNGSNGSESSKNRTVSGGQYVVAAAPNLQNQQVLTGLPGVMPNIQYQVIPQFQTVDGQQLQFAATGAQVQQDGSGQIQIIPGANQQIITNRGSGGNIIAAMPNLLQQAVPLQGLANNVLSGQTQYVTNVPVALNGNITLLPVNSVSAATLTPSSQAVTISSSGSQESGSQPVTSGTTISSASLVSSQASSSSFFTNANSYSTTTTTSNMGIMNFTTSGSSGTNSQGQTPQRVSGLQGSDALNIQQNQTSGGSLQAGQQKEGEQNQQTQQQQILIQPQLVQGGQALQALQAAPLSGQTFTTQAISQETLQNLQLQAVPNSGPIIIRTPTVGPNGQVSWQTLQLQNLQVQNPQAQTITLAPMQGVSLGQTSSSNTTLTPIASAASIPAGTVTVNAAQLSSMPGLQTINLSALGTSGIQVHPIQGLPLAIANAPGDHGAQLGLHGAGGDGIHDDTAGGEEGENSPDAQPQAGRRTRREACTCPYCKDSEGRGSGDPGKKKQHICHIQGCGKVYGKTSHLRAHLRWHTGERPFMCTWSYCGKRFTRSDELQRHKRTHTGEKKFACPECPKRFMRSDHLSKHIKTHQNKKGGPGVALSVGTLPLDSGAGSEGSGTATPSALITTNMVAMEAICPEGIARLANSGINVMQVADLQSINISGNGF
Paired box protein Pax-6 (Homo sapiens), sequence (P26367 whole entry, looked up): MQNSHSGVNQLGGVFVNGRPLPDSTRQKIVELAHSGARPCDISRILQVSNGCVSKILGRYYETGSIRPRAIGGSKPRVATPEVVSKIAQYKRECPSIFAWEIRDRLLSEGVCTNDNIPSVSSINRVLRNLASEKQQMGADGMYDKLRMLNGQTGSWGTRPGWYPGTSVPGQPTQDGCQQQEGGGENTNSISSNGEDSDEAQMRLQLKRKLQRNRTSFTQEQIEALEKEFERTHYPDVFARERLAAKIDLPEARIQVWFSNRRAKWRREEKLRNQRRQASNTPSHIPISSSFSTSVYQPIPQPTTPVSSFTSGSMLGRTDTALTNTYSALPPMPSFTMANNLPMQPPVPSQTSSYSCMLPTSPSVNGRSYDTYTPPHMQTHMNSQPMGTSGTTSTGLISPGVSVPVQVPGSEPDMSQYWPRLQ
Hypoxia-inducible factor 1-alpha (Homo sapiens), sequence (Q16665 whole entry, looked up): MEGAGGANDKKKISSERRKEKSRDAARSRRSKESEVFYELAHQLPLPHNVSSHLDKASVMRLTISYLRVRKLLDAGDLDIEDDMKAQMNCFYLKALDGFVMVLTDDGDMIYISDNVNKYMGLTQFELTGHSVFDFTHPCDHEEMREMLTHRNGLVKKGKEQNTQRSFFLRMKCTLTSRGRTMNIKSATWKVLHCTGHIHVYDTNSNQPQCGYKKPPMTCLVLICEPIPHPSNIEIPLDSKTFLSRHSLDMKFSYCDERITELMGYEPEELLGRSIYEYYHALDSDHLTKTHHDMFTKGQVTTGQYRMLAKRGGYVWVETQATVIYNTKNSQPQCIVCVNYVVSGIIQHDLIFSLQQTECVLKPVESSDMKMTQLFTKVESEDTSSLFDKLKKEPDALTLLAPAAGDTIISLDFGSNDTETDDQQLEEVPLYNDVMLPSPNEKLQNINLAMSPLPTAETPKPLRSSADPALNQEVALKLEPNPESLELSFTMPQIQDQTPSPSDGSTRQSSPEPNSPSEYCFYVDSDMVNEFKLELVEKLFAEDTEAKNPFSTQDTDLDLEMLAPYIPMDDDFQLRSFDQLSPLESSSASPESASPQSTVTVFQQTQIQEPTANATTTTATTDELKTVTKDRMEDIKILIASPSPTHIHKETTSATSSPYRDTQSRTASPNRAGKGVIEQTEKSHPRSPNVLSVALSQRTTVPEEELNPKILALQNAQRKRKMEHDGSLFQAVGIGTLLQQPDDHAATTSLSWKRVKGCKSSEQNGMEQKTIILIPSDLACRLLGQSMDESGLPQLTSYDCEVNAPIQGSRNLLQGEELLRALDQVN
Bile acid receptor (Homo sapiens), sequence (Q96RI1 whole entry, looked up): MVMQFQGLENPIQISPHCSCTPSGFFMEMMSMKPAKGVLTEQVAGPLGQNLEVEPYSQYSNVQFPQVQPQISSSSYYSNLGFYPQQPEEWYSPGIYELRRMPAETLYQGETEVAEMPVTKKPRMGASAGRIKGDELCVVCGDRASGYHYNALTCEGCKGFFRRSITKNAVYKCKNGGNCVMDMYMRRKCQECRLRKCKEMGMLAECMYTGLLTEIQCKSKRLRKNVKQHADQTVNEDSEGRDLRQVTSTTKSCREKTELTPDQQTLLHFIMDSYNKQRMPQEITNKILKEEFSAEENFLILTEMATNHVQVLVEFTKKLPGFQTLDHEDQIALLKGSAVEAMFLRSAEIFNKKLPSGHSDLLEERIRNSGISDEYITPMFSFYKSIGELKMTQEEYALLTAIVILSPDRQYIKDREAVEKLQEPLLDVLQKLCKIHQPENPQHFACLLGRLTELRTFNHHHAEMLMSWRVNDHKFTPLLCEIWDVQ
Signal transducer and activator of transcription 3 (Homo sapiens), sequence (P40763 whole entry, looked up): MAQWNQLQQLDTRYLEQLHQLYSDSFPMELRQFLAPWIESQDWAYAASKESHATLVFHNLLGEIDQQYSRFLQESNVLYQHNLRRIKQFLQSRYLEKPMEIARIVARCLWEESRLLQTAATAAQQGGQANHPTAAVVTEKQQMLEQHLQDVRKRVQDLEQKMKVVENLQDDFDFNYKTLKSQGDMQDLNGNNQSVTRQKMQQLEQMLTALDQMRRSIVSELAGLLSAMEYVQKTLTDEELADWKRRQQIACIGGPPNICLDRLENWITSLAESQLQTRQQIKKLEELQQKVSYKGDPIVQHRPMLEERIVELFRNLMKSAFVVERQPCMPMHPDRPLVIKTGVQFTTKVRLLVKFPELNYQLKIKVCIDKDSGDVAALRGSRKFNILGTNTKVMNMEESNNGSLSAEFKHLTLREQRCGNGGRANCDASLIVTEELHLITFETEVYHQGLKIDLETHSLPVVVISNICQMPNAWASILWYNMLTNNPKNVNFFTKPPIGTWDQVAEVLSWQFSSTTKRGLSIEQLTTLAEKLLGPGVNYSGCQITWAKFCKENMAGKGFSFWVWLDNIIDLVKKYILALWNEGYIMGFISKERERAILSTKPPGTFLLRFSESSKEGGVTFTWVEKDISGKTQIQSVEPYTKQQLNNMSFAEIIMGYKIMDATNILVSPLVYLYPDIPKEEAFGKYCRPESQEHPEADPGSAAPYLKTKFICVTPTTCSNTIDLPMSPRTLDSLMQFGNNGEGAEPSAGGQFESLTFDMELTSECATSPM
Heat shock factor protein 1 (Homo sapiens), sequence (Q00613 whole entry, looked up): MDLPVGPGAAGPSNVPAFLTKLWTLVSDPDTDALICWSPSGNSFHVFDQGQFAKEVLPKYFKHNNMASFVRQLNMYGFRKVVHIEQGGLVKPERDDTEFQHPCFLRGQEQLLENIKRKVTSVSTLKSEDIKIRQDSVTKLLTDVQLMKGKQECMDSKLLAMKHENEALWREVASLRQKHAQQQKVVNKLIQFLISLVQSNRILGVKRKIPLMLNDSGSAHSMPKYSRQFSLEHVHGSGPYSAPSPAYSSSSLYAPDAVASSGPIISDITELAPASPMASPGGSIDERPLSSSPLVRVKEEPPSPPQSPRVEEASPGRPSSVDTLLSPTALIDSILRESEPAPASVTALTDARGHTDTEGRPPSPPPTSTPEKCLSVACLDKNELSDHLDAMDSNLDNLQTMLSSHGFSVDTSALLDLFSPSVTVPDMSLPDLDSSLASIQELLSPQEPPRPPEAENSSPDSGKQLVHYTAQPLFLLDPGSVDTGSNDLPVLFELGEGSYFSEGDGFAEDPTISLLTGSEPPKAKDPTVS
Hepatocyte nuclear factor 6 (Homo sapiens), sequence (Q9UBC0 whole entry, looked up): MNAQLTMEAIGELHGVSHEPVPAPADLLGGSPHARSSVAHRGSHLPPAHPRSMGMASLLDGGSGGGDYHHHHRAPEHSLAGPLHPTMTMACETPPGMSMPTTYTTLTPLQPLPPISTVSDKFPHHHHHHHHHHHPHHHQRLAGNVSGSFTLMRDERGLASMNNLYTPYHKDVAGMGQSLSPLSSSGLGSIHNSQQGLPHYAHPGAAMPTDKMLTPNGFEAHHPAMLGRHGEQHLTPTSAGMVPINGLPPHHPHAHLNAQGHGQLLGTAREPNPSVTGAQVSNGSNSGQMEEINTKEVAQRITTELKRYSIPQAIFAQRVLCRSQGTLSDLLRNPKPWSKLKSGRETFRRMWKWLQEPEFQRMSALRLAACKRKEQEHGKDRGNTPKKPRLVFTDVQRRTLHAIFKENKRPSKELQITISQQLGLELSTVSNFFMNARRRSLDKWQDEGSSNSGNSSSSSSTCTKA

CCCCNc1ccc(NCCCC)c2c1C(=O)c1ccccc1C2=O
active: [10] 0.886 µM
not listed: [19] | [20]
inactive: all other assays above

O=Cc1ccc(CO)o1
not listed: [2] | [11]
inactive: all other assays above

C/C=C\C/C=C/CCCCCCCCOC(C)=O
active: [1] 122 µM | [2] 155 µM | [7] 156 µM | [8] 100 µM | [9] 100 µM | [10] 26.2 µM | [18] 74.8 µM
not listed: [17] | [19]
inactive: all other assays above

O=C(c1ccc(O)cc1)c1ccc(O)cc1O
active: [10] 35.8 µM | [11] 100 µM | [15] 100 µM
not listed: [2] | [6]
inactive: all other assays above

CCN(CCO)c1cccc(C)c1
active: [10] 27.8 µM
not listed: [8] | [18] | [19]
inactive: all other assays above

CC/C=C\C/C=C\C/C=C\CCCCCCCC(=O)O
active: [2] 69 µM | [7] 188 µM | [8] 140 µM | [9] 100 µM | [11] 40.1 µM | [12] 48.7 µM | [18] 53.6 µM
not listed: [10] | [19]
inactive: all other assays above

C=C(C)C(=O)OCCO
not listed: [2] | [7] | [11]
inactive: all other assays above

CC(C)(C)c1ccc(OC(=O)c2ccccc2O)cc1
not listed: [2] | [8] | [10] | [11]
inactive: all other assays above

OCCc1ccncc1
not listed: [11] | [13] | [19] | [20]
inactive: all other assays above

CCC(C)C=O (centres undefined)
not listed: [19]
inactive: all other assays above

OC1OCCOC1O (centres undefined)
not listed: [11] | [14] | [19]
inactive: all other assays above

CC(C)=CCCC(C)C=O (centres undefined)
active: [10] 8.29 µM
not listed: [8] | [19]
inactive: all other assays above

C=CCCCCCCCCC(=O)OCCCC
active: [10] 42.1 µM
not listed: [7] | [19]
inactive: all other assays above

CC1=Nc2ccc3ccccc3c2C1(C)C
active: [7] 147 µM | [8] 100 µM | [10] 1.78 µM | [15] 100 µM
not listed: [11] | [19] | [20]
inactive: all other assays above

CCOC(=O)CC
not listed: [7] | [19]
inactive: all other assays above

CCCCCCCCCCCCCCCC[n+]1ccccc1
active: [11] 8.82 µM
not listed: [2] | [3] | [18] | [20]
inactive: all other assays above
